Bioassay records (PubChem)
The list is not random: actives were taken first. Their share in the collection is about 12%.
JMJD2A Tudor: inhibitors of human JMJD2A Tudor domain | O75164 | AlphaScreen JMJD2A-Tudor / H3K4me3 peptide binding | Potency, µM (top dose mostly 114 µM), inactives show top-dose activity change, negative = inhibition, hits mostly inhibitors | 4.4% of 390,000 active | AID 504339; further: on the % scale 0 is the no-effect control and ±100 the full control effect; nearly all actives have a fitted effect of over 50% in size
G9a inh: blocks human histone lysine methyltransferase G9a | Q96KQ7 | G9a H3K9 monomethylation, AlphaScreen, 2 h | Potency, µM (highest dose often 102 µM), inactives show at the highest dose activity, negative = inhibition, most hits filed as inhibitors | 8.8% of 350,000 active | AID 504332; further: on the % scale 0 is the no-effect control and ±100 the full control effect; nearly all actives have a fitted effect of over 75% in size
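Compounds were preincubated with 20 nM G9a for 15 min, after which biotinylated H3K9 peptide (500 nM) and SAM (20 uM) started a 2 h room-temperature reaction. Monomethylated product was quantified by antibody-based AlphaScreen chemiluminescence.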
BAZ2B inh: inhibitors of human BAZ2B bromodomain. Q9UIF8. AlphaScreen BAZ2B-H3K14Ac peptide displacement. Potency, µM (titrated, usually from 114 µM), for inactives: at the top dose activity change, negative = inhibition, most hits filed as inhibitors. 4.4% of 360,000 active. AID 504333; further: on the % scale 0 is the no-effect control and ±100 the full control effect; nearly all actives have a fitted effect of over 60% in size
Target sequence (Q9UIF8 whole entry, looked up): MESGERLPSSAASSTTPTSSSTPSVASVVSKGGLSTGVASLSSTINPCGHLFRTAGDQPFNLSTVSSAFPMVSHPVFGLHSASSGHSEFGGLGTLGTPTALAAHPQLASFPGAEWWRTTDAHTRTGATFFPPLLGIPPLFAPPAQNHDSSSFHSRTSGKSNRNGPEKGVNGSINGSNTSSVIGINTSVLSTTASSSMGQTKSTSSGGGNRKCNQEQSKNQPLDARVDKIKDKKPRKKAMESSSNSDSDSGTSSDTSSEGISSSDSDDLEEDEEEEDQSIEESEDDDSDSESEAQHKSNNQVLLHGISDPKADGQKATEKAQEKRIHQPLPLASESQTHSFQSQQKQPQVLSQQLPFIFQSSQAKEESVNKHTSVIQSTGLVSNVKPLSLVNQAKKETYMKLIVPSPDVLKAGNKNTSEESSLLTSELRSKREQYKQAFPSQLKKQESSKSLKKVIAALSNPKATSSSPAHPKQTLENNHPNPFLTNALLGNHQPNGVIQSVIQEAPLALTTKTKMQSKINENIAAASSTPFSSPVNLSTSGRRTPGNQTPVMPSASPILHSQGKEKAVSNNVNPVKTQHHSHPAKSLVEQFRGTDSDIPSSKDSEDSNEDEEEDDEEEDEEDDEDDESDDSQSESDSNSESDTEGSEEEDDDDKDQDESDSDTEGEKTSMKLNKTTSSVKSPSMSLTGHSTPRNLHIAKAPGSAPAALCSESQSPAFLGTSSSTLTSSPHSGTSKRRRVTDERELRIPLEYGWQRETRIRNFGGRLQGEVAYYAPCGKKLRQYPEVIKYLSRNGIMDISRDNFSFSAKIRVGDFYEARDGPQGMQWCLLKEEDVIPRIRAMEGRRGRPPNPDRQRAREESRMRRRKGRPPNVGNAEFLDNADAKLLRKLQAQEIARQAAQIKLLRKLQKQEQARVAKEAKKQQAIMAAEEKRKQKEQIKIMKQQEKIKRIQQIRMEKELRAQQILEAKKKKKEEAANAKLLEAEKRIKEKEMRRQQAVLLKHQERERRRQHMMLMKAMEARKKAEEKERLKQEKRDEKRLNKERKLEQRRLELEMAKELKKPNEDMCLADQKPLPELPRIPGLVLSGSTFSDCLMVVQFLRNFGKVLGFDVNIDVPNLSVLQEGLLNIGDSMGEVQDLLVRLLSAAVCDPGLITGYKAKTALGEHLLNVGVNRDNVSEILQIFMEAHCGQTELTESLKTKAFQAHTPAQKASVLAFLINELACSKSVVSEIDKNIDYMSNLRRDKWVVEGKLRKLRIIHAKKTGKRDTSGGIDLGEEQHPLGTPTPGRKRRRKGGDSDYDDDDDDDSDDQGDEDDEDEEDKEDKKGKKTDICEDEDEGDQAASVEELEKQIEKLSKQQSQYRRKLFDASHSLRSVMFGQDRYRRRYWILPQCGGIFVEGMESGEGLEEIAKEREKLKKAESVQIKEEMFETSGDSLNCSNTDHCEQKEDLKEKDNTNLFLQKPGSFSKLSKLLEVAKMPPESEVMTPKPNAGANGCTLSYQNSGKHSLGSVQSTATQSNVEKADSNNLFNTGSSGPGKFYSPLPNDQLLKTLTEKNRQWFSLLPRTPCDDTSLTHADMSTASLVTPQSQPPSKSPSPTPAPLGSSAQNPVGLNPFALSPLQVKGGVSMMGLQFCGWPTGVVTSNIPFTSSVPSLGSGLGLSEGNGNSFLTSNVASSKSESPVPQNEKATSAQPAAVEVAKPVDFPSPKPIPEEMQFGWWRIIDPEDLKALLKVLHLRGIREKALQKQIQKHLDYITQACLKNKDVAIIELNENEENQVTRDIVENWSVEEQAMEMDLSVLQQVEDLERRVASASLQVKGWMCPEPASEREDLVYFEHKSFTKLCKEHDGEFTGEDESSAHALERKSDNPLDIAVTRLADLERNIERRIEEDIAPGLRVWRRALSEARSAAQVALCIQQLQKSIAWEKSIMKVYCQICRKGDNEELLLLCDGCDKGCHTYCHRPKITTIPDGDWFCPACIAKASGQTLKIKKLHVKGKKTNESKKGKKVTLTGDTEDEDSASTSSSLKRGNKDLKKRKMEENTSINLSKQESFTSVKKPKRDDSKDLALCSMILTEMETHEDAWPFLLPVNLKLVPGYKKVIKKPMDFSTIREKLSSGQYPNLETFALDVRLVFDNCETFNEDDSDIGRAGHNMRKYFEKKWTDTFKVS
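BAZ2B 50 nM plus b-H3(5-23)K14Ac 50 nM, PBS pH 7.4/0.01% Tween-20, 30 min RT; compound added (max 110 uM), 30 min RT; streptavidin donor/Ni-chelate acceptor beads 10 ug/mL final, 20 min dark; AlphaScreen read.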
TDP1 inh: inhibitors of human tyrosyl-DNA phosphodiesterase TDP1 | 0.28% of 350,000 active | recombinant TDP1, AlphaScreen DNA substrate cleavage | Potency, µM (series often up to 130 µM), without a hit: at the top dose activity change, negative = inhibition, actives largely listed as inhibitors | AID 485290 | Q9NUW8; further: on the % scale 0 is the no-effect control and ±100 the full control effect; nearly all actives have a fitted effect of over 40% in size
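Recombinant human Tdp1 (E. coli-expressed, 1 nM final) preincubated with compounds 15 min at room temperature, then 5'-biotin/3'-phosphotyrosine-FITC DNA substrate (15 nM final) added for 5 min. AlphaScreen beads (10 ug/ml final) added 10 min; cleavage lowers signal.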
HP1b chromo inh: inhibitors of HP1-beta chromodomain binding to methylated histone tails | AlphaScreen HP1-beta / biotin-H3K9me3 peptide binding | Potency, µM (doses to about 114 µM), inactives show at the top dose activity change, negative = inhibition, most hits filed as inhibitors | 0.56% of 390,000 active; further: nearly all actives have a fitted effect of over 70% in size
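HP1-beta protein (50 nM final) preincubated 30 min at room temperature with biotinylated H3(1-18)K9me3 peptide (50 nM) in PBS pH 7.4, 0.01% Tween-20, then compound added for 30 min. AlphaScreen streptavidin donor/nickel chelate acceptor beads (10 ug/mL final), 30 min dark, luminescence read.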
Sfp inh: blocks B. subtilis Sfp PPTase activity | AID 1490 | 3.5% of 310,000 active | Potency, µM, for the others: largest response in the series, negative = inhibition, most hits filed as inhibitors | Biochemical Sfp PPTase activity, qHTS;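 further: the enzyme is Sfp with the accession as filed and its product quenches rhodamine fluorescence; 0% = enzyme reaction without inhibitor and -100% = no enzyme wells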
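Fluorescence-quenching assay with 15 nM Sfp, 5 uM rhodamine-CoA and 12.5 uM BHQ-2-labelled ybbR peptide in pH 7.6 Hepes/MgCl2 buffer. Enzyme was pre-incubated with compound for 15 min at room temperature. Rate was taken from the 30-min fluorescence change (525/598 nm).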
* marks the source's active call; other numbers are inactive results; ? = inconclusive; / = no result shown; [ ] = dose if it differs, or a comment. The call rests on the fitted dose curve; in most records, active means well fitted curve in the direction sought with a large enough effect; inconclusive means small, poorly fitted or top-dose-only effect, or another doubt; inactive means no such curve, though single readings can be large; an effect the other way counts as inactive or inconclusive. Potency means the concentration at half of the fitted maximal effect.

SMILES	JMJD2A Tudor	G9a inh	BAZ2B inh	TDP1 inh	HP1b chromo inh	Sfp inh
C/C(CCC(=O)OC[C@@H]1O[C@H](C#Cc2ccccc2)C=C[C@@H]1Oc1ccc(C)cc1)=N/OC[C@@H](O)COCc1ccco1	/	/	/	6%[21 µM]	/	16%
CC(=O)NC(CC(=O)NCCN1C(=O)S/C(=C\c2ccccc2)C1=O)c1ccccc1 (centres undefined)	-16%	56µM*	-3%	0%	21%	-23%
COC(=O)Cn1c(C)c(/C=C/c2cc[n+](C)cc2)c2ccccc21	?	40µM*	?	/	?	3%
Cc1ccc(C(=O)Nc2ccccc2C(=O)O)cc1NC(=O)COc1c(C)cccc1C	-7%	25%[12.7 µM]	79µM*	-8%	31%	-2%
CCN(CC)CCCNC(=O)c1ccc2c(c1)NC(=O)C(CS(=O)(=O)Cc1cccc(Br)c1)N2 (centres undefined)	-36%	?	-31%	10%	?	/
Cn1c(=O)[nH]c(NC2CCCCC2)c([N+](=O)[O-])c1=O	-6%	1%[59 µM]	-2%	2%	33%	1%
CC(C)(C)OC(=O)N1CCC(c2c(C(=O)N3CCOCC3)cnn2-c2cccc(F)c2)CC1	6%	6%[59 µM]	9%[57.1 µM]	-1%	26%	/
CCOc1ccc(NC(=O)CN2CCN(CC(=O)Nc3ccc(F)cc3)CC2)cc1	-10%	3%[12.7 µM]	1%	2%	67%	10%
Cc1nc2sc3c(c2c(=O)n1NC(=O)CCBr)CCCC3	-11%	50µM*	-18%	0%	40%	-16%
O=C(O)C1OC(C(=O)O)C(C(=O)O)C1C(=O)O (centres undefined)	20µM*	/	/	/	-13%	/
CC(=O)c1ccc(OCC(O)CN2CCN(c3ccccn3)CC2)cc1 (centres undefined)	?	56µM*	-36%	5%	89%	5%
Cc1ccccc1-c1nc(SCc2cccnc2)c2c(=O)n(C)c(=O)n(C)c2n1	-11%	56µM*	-14%	3%	6%	10%
COc1cc(OC)cc(N(C(=O)c2ccco2)C(C(=O)NC2CCCC2)c2ccc(N(C)C)cc2)c1 (centres undefined)	?	22µM*	?	10%	-20%	6%
CCN(c1ccccc1C)S(=O)(=O)c1cc2c3c(c1)CCC(=O)N3CCC2	-18%	17%	-17%	3%	25%	9%
Clc1nssc1=Nc1ccc(Br)cc1	25µM*	3.2µM*	22µM*	-1%	32µM*	10µM*
Cc1cc(S(=O)(=O)NCc2ccccc2)ccc1OCC(=O)NCc1ccccn1	-8%	19%	-1%	8%	45%	13%
CCC(=O)Nc1ccc(Cl)c(NC(=S)NC(C)=O)c1	0%	28µM*	-8%	-3%	8%	-26%
COc1ccc(CNC(=O)c2cnn(-c3ccc(C)cc3)c2C2CCN(C(=O)OC(C)(C)C)CC2)cc1	-33%	-1%[59 µM]	-5%	0%	17%	/
O=S(=O)(c1ccc2c(c1)N(Cc1ccc(Cl)cc1)C1CCCN21)N1CCOCC1 (centres undefined)	-15%	50µM*	-1%	1%	1%	1%
COC(=O)c1cn(NC(=O)c2cnccn2)c(=O)c2ccccc12	11µM*	?	7.1µM*	4%	21%	9%
Fc1ccc(CN2CCC(Cc3ccccc3)CC2)cc1F	28µM*	10µM*	?	/	-33%	-13%
O=C(NNC(=O)c1ccc(Br)s1)NC1CCCCC1	?	/	?	56µM*	33%	5%
CN(C(=O)c1ccc(S(=O)(=O)c2cccc(Cl)c2)c([N+](=O)[O-])c1)C1CCCCC1	?	32µM*	-36%	0%	-8%	7%
Cc1[nH]c2ccccc2c1N=Nc1cc(C(=O)O)cc(C(=O)O)c1	-21%	35µM*	?	-3%	-11%	-1%
Oc1ccc(/C=N/n2cc(-c3ccccc3)[nH]c2=S)cc1	4µM*	2.5µM*	/	3%	-14%	18µM*
SMILES	JMJD2A Tudor	G9a inh	BAZ2B inh	TDP1 inh	HP1b chromo inh	Sfp inh
Cc1nc2ccccc2c(=O)n1/N=C/c1c(O)ccc2oc3c(c12)CCCC3	?	4%[2.33 µM]	8%	6%	4%	22µM*
CCCCn1c(SCC(=O)c2ccc3c(c2)OCCO3)nnc1-c1ccco1	-21%	?	-26%	-3%	21%	50µM*
O=[N+]([O-])c1cc2c(cc1CN1CCN(CCOCCO)CC1)OCO2	?	79µM*	?	/	29%	79µM*
Cc1ccc(S(=O)(=O)NC(CC(=O)NCC2CCCO2)c2ccccc2)cc1 (centres undefined)	0%	15%	-13%	-5%	38%	18%
CC(C)(C)c1ccc(/C=N/Nc2cccc(C(=O)O)c2)cc1	-33%	28µM*	-24%	5%	15%	13%
Cc1ccccc1NC(=O)CSc1ccc(-c2ccc(-n3cccn3)cc2)nn1	-15%	18%[59 µM]	1%	/	3%	/
Cc1ccnc(NS(=O)(=O)c2ccc(NC(=O)C3COc4ccccc4O3)cc2)n1 (centres undefined)	18µM*	2%	-22%	2%	?	16%
COC(=O)c1ccccc1CSc1nsc(/C=C/N(C)C)c1C#N	50µM*	0%[2.33 µM]	45µM*	/	?	16µM*
CC1=CC(=NOC(=O)/C=C/c2ccccc2)C=C(C)C1=O	-27%	30%[0.501 µM]	13µM*	11%	-21%	-19%
O=C(CCc1nc2ccccc2c(=O)[nH]1)NCCN1C(=O)S/C(=C\c2ccc(Cl)cc2Cl)C1=O	-19%	?	19%	2%[0.505 µM]	16%	/
COc1cc(NC(=O)c2noc3c2CCc2ccccc2-3)cc(OC)c1OC	-32%	-7%[59 µM]	-17%	1%	51%	/
COc1ccccc1-c1nc(C#N)c(N2CCCCCC2)o1	?	45µM*	?	13%	-43%	?
COc1ccccc1CNC(=O)CS(=O)(=O)Cc1ccccc1	-16%	-8%	-12%	2%	43%	21%
O=C(/C=C/c1ccco1)N(Cc1ccc(Cl)cc1)C1CCS(=O)(=O)C1 (centres undefined)	-20%	45µM*	-28%	-1%	-13%	25µM*
CCN1C(=NCC2CC2)N[C@@H](c2ccccc2)C(C(=O)OC)=C1C	?	-13%[12.7 µM]	-4%	-2%	36%	5%
Cc1cccc(-n2ccnc2SCC(=O)Nc2cccc(S(=O)(=O)NC3=NCCC3)c2)c1C	-23%	40µM*	-12%	8%	14%	/
CCOC(=O)C1=C(O)C(=O)N(c2ccc(S(N)(=O)=O)cc2)C1c1ccc(Cl)cc1 (centres undefined)	-27%	7%[0.501 µM]	?	4%	6%	-6%
O=C(O)c1cc(-c2ccco2)[nH]n1	79µM*	?	4%	-1%[56.1 µM]	25%	22µM*
Cc1ccc2c(c1)c(=O)c1ccccc1n2CCCC(=O)Nc1ccc(C)c(C)c1	50%	61%[59 µM]	23%	-9%[12.3 µM]	128%	/
O=C(Cc1cccs1)Nc1nnc(CCc2ccccc2)s1	?	-8%[12.7 µM]	-39%	-2%	23%	-3%
c1cncc(-c2nc(NCC3COc4ccccc4O3)c3ccccc3n2)c1 (centres undefined)	22%[11.4 µM]	50µM*	-32%	8%	1%	?
O=C(COC(=O)/C=C/c1cccc(Br)c1)NCCc1ccccc1	-2%	0%	-4%	-16%[0.505 µM]	25%	/
